# Test results as given in PubChem BioAssay (NCATS).
# Records with an inconclusive call do not appear. A call without a number means that no potency is given here. Activity calls are given as the source filed them. Calls follow the shape of the dose curve; as a rule, active = well fitted inhibition curve with a large enough effect; inconclusive = small, poorly fitted or top-dose-only effect; inactive = flat fitted curve, though single readings scatter.
# Legend:
# Assay in all cases: qHTS profiling for inhibitors of Plasmodium falciparum proliferation (AID 504749); also: nearly all actives have a fitted effect of over 60% in size
# Details in all cases: P. falciparum in erythrocytes, SYBR Green DNA, 72 h; series mostly up to 28.7 µM
# [1] = tested on: 7G8
# Summary of the method: (§1)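 SYBR Green fluorescence of parasite DNA, read after lysis and overnight dark incubation, measured growth over 72 h in erythrocyte culture at 0.3% parasitemia and 2.5% hematocrit. Data normalised to DMSO and 0.29 uM artemisinin, with plate-drift correction.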
# [2] = tested on: AS120
# Summary of the method: as §1
# [3] = tested on: ATS189
# Summary of the method: as §1
# [4] = tested on: CP185
# Summary of the method: as §1
# [5] = tested on: CP192
# Summary of the method: as §1
# [6] = tested on: CP201
# Summary of the method: as §1
# [7] = tested on: CP238
# Summary of the method: as §1
# [8] = tested on: CP247
# Summary of the method: as §1
# [9] = tested on: CP265
# Summary of the method: as §1
# [10] = tested on: CP268
# Summary of the method: as §1
# [11] = tested on: CP286
# Summary of the method: as §1
# [12] = tested on: CP291
# Summary of the method: as §1
# [13] = tested on: CP305
# Summary of the method: as §1
# [14] = tested on: CP335
# Summary of the method: as §1
# [15] = tested on: DIV30
# Summary of the method: as §1
# [16] = tested on: GB4
# Summary of the method: as §1
# [17] = tested on: P94_40
# Summary of the method: as §1
# [18] = tested on: TAB109
# Summary of the method: as §1
# [19] = tested on: TAB113
# Summary of the method: as §1
# [20] = tested on: W2
# Summary of the method: as §1
# Potency is read from the fitted curve at half-maximal effect.
SMILES,Potency [1],Potency [2],Potency [3],Potency [4],Potency [5],Potency [6],Potency [7],Potency [8],Potency [9],Potency [10],Potency [11],Potency [12],Potency [13],Potency [14],Potency [15],Potency [16],Potency [17],Potency [18],Potency [19],Potency [20]
C[C@@H](Cc1ccc(O)cc1)NC[C@@H](O)c1cc(O)cc(O)c1,inactive,inactive,inactive,inactive,inactive,inactive,inactive,inactive,inactive,inactive,inactive,inactive,inactive,inactive,inactive,inactive,inactive,inactive,inactive,inactive
C[C@@H]1O[C@@H](O[C@H]2C[C@@H](O)[C@@]3(CO)[C@H]4[C@H](O)C[C@]5(C)[C@@H](C6=CC(=O)OC6)CC[C@]5(O)[C@H]4CC[C@@]3(O)C2)[C@@H](O)[C@H](O)[C@H]1O,inactive,inactive,inactive,inactive,inactive,inactive,inactive,inactive,inactive,inactive,inactive,inactive,inactive,inactive,inactive,inactive,inactive,inactive,inactive,
C=C[C@@H]1CN2CC[C@H]1C[C@H]2[C@H](O)c1ccnc2ccccc12,158 nM (active),891 nM (active),794 nM (active),1260 nM (active),953 nM (active),1510 nM (active),1410 nM (active),2240 nM (active),891 nM (active),1200 nM (active),794 nM (active),675 nM (active),757 nM (active),757 nM (active),757 nM (active),169 nM (active),398 nM (active),178 nM (active),501 nM (active),338 nM (active)
O=C1C[C@@H]2OCC=C3CN4CC[C@]56c7ccccc7N1[C@@H]5[C@@H]2[C@H]3C[C@H]46 (tested in a mixture with another compound),,,,,,,,,,,,,,,,,,,,6750 nM (active)
